Measurements from the supplement of paper PMC10849652.
About 8,800 targets were measured; listed, in parts, are those with a hit and a random draw of the rest. About 0.5% of all pairs of compound and target were hits.

Tests used:
Assay in all cases: log2 fold change, soluble protein after heating vs DMSO (PISA); higher = thermal stabilisation; K562 lysate, 10 uM; active = over 0.2 and 3.5 SD of the protein, either way, in both replicates (recomputed)
lapatinib = compound: CS(=O)(=O)CCNCc1ccc(-c2ccc3ncnc(Nc4ccc(OCc5cccc(F)c5)c(Cl)c4)c3c2)o1 [lapatinib]
Summary of the method: (§1)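 The values are log-two fold changes in thermal stability compared with solvent controls and come from duplicates. They were obtained by TMTpro 16plex LC-MS/MS, with channel sums equalised, on the supernatant after 21,000xg for 90 min. That supernatant came from crude K562 extract at 1 mg/mL protein treated with 10 μM compound for 30 min, heated for 3 min across 48°C-58°C, pooled and brought to 0.5% NP-40 at 4°C.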

crizotinib = compound: C[C@@H](Oc1cc(-c2cnn(C3CCNCC3)c2)cnc1N)c1c(Cl)ccc(F)c1Cl [crizotinib]
Summary of the method: as §1

[1] = compound: C[C@H](C1=CC=C(C=C1)C(=O)NC2=C3C=CNC3=NC=C2)N
Summary of the method: as §1

duvelisib = compound: C[C@H](Nc1ncnc2nc[nH]c12)c1cc2cccc(Cl)c2c(=O)n1-c1ccccc1 [duvelisib]
Summary of the method: as §1

gandotinib = compound: Cc1cc(Nc2cc(CN3CCOCC3)c3nc(C)c(Cc4ccc(Cl)cc4F)n3n2)n[nH]1 [gandotinib]
Summary of the method: as §1

tozasertib = compound: Cc1cc(Nc2cc(N3CCN(C)CC3)nc(Sc3ccc(NC(=O)C4CC4)cc3)n2)n[nH]1 [tozasertib]
Summary of the method: as §1

doramapimod = compound: Cc1ccc(-n2nc(C(C)(C)C)cc2NC(=O)Nc2ccc(OCCN3CCOCC3)c3ccccc23)cc1 [doramapimod]
Summary of the method: as §1

bafetinib = compound: Cc1ccc(NC(=O)c2ccc(CN3CC[C@H](N(C)C)C3)c(C(F)(F)F)c2)cc1Nc1nccc(-c2cncnc2)n1 [bafetinib]
Summary of the method: as §1

[2] = compound: Cc1cccc(CC(=O)N2CCc3c2ccc(-c2cn(C)c4ncnc(N)c24)c3F)n1
Summary of the method: as §1

nilotinib = compound: Cc1cn(-c2cc(NC(=O)c3ccc(C)c(Nc4nccc(-c5cccnc5)n4)c3)cc(C(F)(F)F)c2)cn1 [nilotinib]
Summary of the method: as §1

[3] = compound: Cc1nc(Nc2n[nH]c3c2CN(C(=O)N[C@H](CN(C)C)c2ccccc2)C3(C)C)c2sccc2n1
Summary of the method: as §1

dasatinib = compound: Cc1nc(Nc2ncc(C(=O)Nc3c(C)cccc3Cl)s2)cc(N2CCN(CCO)CC2)n1 [dasatinib]
Summary of the method: as §1

[4] = compound: Cc1ncc(-c2ccnc(Nc3ccc(S(C)(=O)=O)cc3)n2)n1C(C)C
Summary of the method: as §1

[5] = compound: Cn1cc(-c2ccc3c(c2)CCN3C(=O)Cc2cccc(C(F)(F)F)c2)c2c(N)ncnc21
Summary of the method: as §1

quisinostat = compound: Cn1cc(CNCC2CCN(c3ncc(C(=O)NO)cn3)CC2)c2ccccc21 [quisinostat]
Summary of the method: as §1

tipifarnib = compound: Cn1cncc1[C@@](N)(c1ccc(Cl)cc1)c1ccc2c(c1)c(-c1cccc(Cl)c1)cc(=O)n2C [tipifarnib]
Summary of the method: as §1

[6] = compound: NC(=O)Nc1cc(-c2cccc(F)c2)sc1C(=O)N[C@H]1CCCNC1
Summary of the method: as §1

[7] = compound: NC(=O)c1cnc(N[C@@H]2CCCC[C@@H]2N)nc1Nc1cccc(-n2nccn2)c1
Summary of the method: as §1

[8] = compound: NC1(c2ccc(-c3nc4ccn5c(=O)[nH]nc5c4cc3-c3ccccc3)cc2)CCC1
Summary of the method: as §1

pictilisib = compound: CS(=O)(=O)N1CCN(Cc2cc3nc(-c4cccc5[nH]ncc45)nc(N4CCOCC4)c3s2)CC1 [pictilisib]
Summary of the method: as §1

Measured: log2 fold change

CLASP1 (UniProt Q7Z460)
Sequence of UniProt Q7Z460 (Q7Z460 whole entry, looked up): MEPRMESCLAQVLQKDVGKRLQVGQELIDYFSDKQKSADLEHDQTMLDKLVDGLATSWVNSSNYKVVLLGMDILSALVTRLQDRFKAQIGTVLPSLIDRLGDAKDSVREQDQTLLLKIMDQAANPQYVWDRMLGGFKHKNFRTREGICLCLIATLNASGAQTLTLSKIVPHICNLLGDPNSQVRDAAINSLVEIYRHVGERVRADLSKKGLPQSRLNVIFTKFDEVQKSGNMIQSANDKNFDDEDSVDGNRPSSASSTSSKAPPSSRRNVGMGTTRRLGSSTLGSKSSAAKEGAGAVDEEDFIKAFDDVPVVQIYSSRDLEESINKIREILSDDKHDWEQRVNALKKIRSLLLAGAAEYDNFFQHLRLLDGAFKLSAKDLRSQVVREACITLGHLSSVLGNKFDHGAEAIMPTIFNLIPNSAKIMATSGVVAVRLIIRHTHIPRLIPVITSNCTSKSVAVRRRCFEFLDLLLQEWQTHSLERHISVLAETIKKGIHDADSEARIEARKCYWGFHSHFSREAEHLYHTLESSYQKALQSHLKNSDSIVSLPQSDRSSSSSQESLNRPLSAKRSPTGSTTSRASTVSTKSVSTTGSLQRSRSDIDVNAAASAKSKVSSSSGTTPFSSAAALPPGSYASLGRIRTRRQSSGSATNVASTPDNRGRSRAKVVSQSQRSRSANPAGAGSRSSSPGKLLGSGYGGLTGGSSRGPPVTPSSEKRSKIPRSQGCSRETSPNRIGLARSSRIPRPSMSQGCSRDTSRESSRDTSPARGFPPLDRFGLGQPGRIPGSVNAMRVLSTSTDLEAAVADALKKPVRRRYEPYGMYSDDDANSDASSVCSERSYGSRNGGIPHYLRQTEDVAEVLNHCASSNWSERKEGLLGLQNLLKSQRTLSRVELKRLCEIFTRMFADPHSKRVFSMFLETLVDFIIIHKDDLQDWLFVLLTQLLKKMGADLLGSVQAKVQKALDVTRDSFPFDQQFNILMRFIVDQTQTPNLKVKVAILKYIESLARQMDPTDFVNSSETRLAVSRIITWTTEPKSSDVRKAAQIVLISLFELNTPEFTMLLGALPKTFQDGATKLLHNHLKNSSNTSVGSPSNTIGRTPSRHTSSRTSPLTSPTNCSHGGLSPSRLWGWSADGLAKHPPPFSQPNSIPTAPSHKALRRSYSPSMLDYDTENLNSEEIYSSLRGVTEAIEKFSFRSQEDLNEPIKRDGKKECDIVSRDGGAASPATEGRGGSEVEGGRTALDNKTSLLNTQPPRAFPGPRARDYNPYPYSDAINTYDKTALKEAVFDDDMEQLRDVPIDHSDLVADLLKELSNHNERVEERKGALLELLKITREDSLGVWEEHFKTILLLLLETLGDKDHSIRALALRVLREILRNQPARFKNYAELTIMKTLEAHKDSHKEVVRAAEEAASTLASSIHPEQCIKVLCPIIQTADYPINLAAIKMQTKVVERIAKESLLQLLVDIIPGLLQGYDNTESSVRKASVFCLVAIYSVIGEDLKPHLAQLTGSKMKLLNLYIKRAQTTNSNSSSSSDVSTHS
inactive: lapatinib 0 | crizotinib -0.051 | [1] -0.09 | duvelisib -0.003 | gandotinib 0.188 | tozasertib 0.004 | doramapimod 0.03 | bafetinib -0.042 | [2] 0.185 | nilotinib -0.015 | [3] 0.021 | dasatinib -0.097 | [4] 0.013 | [5] 0.016 | quisinostat -0.085 | tipifarnib -0.051 | [6] -0.022 | [7] 0.012 | [8] -0.018

DDA1 (UniProt Q9BW61)
inactive: lapatinib 0.011 | pictilisib -0.025 | crizotinib 0.025 | [1] -0.013 | duvelisib -0.013 | gandotinib -0.019 | tozasertib -0.037 | doramapimod 0.013 | bafetinib 0.011 | [2] -0.062 | nilotinib 0.003 | [3] 0.008 | dasatinib -0.011 | [4] -0.056 | [5] 0.006 | quisinostat -0.006 | tipifarnib -0.008 | [6] -0.023 | [7] -0.027 | [8] 0.023

CORO7 (UniProt P57737)
inactive: crizotinib -0.004 | [1] -0.139 | duvelisib -0.084 | gandotinib 0 | tozasertib 0.092 | doramapimod 0.016 | [2] -0.335 | nilotinib -0.102 | [3] 0.136 | dasatinib 0.024 | [4] -0.072 | [5] 0.119 | quisinostat 0.171 | tipifarnib -0.051 | [6] 0.088 | [8] 0.183

DALRD3 (UniProt Q5D0E6)
Sequence of UniProt Q5D0E6 (Q5D0E6 whole entry, looked up): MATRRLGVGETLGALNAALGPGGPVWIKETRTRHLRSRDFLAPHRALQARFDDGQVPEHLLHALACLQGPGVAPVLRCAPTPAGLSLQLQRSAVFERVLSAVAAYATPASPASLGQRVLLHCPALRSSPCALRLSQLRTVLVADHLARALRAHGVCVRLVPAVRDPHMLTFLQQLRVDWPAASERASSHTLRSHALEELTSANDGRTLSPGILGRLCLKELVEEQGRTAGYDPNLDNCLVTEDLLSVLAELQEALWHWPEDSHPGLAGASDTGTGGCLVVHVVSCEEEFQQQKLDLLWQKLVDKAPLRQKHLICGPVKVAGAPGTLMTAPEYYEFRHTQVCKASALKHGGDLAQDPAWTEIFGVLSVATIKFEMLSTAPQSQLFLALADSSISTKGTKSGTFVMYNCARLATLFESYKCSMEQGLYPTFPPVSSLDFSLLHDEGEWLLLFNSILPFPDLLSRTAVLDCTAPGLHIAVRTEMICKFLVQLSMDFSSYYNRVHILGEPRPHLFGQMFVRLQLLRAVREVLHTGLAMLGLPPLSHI
inactive: lapatinib 0.021 | [1] -0.131 | gandotinib -0.087 | tozasertib 0.139 | [2] 0.096 | [7] -0.03 | [8] 0.207

DCTN1 isoform 4 (UniProt Q14203)
inactive: lapatinib -0.039 | crizotinib -0.031 | [1] 0.054 | duvelisib -0.032 | gandotinib 0.121 | tozasertib 0.173 | doramapimod -0.103 | [2] -0.239 | nilotinib 0.304 | [3] -0.331 | dasatinib -0.163 | [4] -0.288 | [5] -0.051 | quisinostat -0.064 | tipifarnib -0.064 | [6] 0.074 | [7] 0.139 | [8] 0.169

CLASP1 isoform 4 (UniProt Q7Z460)
inactive: nilotinib -0.113 | [3] 0.126 | [4] 0.09 | tipifarnib -0.301 | [8] 0.111

CSNK1G3 isoform 4 (UniProt Q9Y6M4)
inactive: lapatinib -0.035 | [7] 0.083

DAPK1 isoform 3 (UniProt P53355)
Sequence of UniProt P53355 (P53355 whole entry, looked up): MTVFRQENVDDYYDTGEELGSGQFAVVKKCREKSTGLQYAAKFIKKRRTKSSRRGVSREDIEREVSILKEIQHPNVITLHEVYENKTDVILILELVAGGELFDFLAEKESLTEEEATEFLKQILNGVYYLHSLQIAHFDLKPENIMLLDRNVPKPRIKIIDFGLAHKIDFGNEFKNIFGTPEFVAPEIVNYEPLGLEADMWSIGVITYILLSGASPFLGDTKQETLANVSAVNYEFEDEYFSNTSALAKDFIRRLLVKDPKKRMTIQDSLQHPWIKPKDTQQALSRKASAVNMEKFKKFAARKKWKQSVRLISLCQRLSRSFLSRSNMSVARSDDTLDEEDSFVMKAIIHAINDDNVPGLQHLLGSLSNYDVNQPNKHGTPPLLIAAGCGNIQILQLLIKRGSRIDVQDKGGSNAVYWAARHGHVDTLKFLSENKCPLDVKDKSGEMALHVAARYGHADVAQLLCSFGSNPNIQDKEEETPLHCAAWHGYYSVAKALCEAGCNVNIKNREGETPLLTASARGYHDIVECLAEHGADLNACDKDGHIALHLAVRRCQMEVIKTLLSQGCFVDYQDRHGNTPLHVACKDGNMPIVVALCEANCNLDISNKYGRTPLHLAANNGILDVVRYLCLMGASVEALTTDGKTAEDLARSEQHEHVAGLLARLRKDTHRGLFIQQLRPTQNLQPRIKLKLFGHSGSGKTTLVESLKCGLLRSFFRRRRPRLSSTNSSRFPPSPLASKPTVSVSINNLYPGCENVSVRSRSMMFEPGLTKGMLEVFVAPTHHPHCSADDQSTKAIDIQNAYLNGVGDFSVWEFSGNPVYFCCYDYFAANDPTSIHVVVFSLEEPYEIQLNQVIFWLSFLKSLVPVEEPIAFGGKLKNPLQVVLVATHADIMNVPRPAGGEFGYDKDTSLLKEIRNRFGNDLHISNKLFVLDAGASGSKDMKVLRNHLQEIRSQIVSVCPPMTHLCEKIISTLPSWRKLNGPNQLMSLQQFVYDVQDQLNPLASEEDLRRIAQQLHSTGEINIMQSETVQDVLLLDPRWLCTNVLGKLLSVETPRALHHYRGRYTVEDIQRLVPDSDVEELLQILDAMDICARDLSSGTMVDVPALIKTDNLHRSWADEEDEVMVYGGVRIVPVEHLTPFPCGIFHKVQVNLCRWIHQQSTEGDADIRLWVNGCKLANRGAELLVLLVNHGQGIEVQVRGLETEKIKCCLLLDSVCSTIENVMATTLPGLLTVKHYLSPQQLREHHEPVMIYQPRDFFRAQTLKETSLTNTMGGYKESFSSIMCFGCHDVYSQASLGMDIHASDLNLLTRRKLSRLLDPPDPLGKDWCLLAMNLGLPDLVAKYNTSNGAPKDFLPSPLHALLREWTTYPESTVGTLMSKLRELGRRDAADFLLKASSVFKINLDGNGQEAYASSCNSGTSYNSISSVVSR
inactive: lapatinib 0.042 | crizotinib 0.022 | [1] 0.188 | duvelisib 0.042 | gandotinib 0.058 | doramapimod -0.141 | [2] -0.383 | nilotinib -0.061 | [3] 0.017 | dasatinib -0.052 | [4] -0.146 | [5] -0.049 | quisinostat -0.135 | tipifarnib 0.056 | [7] -0.103 | [8] -0.075
active: [6] 0.812

COX7B (UniProt P24311)
inactive: lapatinib -0.002 | crizotinib 0.058 | [1] 0.025 | duvelisib 0.005 | gandotinib 0.01 | tozasertib 0.035 | doramapimod 0.035 | [2] 0.099 | nilotinib 0.001 | [3] 0.017 | dasatinib -0.008 | [4] 0.016 | [5] 0.025 | quisinostat 0.047 | tipifarnib 0.023 | [6] -0.03 | [7] -0.047 | [8] 0

CSNK2A1, A0A2R8Y4D6
inactive: lapatinib -0.132 | [7] 0.085

CIC (UniProt I3L1Q4)
inactive: pictilisib 0.065 | bafetinib 0.021

CPLX1 (UniProt O14810)
active: dasatinib 1.05
inactive: lapatinib -0.095 | duvelisib -0.001 | tozasertib 0.167 | [5] -0.134 | [7] 0.178

CLASP2 (UniProt O75122)
inactive: lapatinib 0.003 | crizotinib 0.127 | [1] -0.086 | gandotinib -0.031 | tozasertib 0.052 | doramapimod -0.001 | bafetinib -0.199 | [2] 0.067 | nilotinib 0.013 | [3] -0.14 | [4] -0.061 | quisinostat -0.135 | tipifarnib -0.242 | [6] -0.058 | [7] 0.205

CUX1 isoform 2 (UniProt Q13948)
inactive: lapatinib -0.168 | crizotinib -0.073 | [1] 0.104 | duvelisib 0.014 | gandotinib 0.041 | tozasertib 0.057 | doramapimod -0.12 | [2] -0.089 | dasatinib 0.001 | [5] 0.101 | quisinostat 0.072 | [6] -0.026 | [7] -0.073 | [8] 0.012

CSNK1A1 isoform 3 (UniProt P48729)
Sequence of UniProt P48729 (P48729 whole entry, looked up): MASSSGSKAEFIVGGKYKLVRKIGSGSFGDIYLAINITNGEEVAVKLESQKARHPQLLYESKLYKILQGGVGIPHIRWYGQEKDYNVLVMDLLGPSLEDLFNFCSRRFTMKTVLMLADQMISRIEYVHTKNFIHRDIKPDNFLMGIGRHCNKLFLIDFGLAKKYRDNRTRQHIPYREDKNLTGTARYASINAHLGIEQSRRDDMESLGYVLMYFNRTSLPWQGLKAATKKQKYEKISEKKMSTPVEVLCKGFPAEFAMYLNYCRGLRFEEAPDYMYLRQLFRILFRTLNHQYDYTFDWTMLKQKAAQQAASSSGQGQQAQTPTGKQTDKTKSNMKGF
inactive: duvelisib -0.077 | dasatinib 0.048 | [5] -0.183

DNA2 (UniProt P51530)
Sequence of UniProt P51530 (P51530 whole entry, looked up): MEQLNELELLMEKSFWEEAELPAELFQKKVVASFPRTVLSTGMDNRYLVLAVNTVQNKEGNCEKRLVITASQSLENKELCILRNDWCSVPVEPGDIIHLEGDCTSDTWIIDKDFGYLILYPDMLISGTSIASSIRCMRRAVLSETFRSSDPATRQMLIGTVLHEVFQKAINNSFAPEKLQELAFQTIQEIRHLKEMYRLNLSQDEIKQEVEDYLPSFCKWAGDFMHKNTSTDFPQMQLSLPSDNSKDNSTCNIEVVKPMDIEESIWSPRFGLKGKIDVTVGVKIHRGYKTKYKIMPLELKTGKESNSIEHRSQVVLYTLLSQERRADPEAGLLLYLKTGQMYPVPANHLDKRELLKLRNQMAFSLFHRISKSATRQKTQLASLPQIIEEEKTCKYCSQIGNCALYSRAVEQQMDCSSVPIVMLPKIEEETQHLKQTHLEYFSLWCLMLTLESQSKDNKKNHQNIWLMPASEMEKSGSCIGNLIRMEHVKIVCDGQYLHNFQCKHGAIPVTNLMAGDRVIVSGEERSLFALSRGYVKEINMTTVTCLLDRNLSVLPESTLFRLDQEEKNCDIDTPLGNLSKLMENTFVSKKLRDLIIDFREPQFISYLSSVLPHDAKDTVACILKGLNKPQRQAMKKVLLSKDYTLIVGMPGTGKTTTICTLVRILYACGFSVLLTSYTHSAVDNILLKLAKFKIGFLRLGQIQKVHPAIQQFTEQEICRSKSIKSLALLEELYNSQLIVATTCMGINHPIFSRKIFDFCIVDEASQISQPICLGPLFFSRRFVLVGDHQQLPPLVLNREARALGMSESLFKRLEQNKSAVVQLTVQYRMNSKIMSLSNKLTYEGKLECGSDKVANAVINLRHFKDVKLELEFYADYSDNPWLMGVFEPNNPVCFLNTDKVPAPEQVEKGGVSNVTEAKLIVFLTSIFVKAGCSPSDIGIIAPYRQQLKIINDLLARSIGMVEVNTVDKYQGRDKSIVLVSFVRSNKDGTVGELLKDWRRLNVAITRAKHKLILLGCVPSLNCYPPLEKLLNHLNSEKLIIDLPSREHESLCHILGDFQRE
inactive: crizotinib -0.046 | [1] 0.052 | duvelisib -0.02 | gandotinib 0.013 | tozasertib -0.07 | doramapimod 0.051 | [2] -0.017 | nilotinib 0.011 | [3] 0.007 | dasatinib 0.069 | [4] 0.005 | [5] 0.05 | quisinostat -0.069 | tipifarnib -0.04 | [6] 0.043 | [8] 0.067

CNNM2 (UniProt Q9H8M5)
inactive: lapatinib 0.006 | crizotinib 0.021 | [1] -0.039 | duvelisib 0.041 | gandotinib -0.064 | tozasertib -0.078 | doramapimod -0.026 | [2] 0.036 | dasatinib -0.021 | [5] -0.044 | quisinostat 0.217 | [6] -0.077 | [7] -0.001 | [8] -0.006

DESI2 (UniProt Q9BSY9)
Sequence of UniProt Q9BSY9 (Q9BSY9 whole entry, looked up): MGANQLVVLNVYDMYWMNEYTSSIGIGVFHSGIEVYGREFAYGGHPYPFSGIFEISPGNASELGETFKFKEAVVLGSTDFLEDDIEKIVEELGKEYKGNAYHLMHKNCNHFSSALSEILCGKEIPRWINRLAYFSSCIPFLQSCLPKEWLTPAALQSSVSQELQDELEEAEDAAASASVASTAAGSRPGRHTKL
inactive: [1] -0.095 | gandotinib -0.078 | tozasertib -0.095 | [2] 0.316

DDR1 isoform 5 (UniProt Q08345)
active: crizotinib -0.712
inactive: pictilisib -0.075 | [1] 0.097 | duvelisib -0.051 | gandotinib -0.305 | bafetinib 0.101 | [2] 0.007 | nilotinib 0.036 | [3] 0.013 | dasatinib 0.083 | [4] -0.216 | [5] 0.103 | quisinostat 0.045 | tipifarnib -0.012 | [6] -0.054

CXCL14 (UniProt O95715)
inactive: pictilisib -0.083 | tozasertib -0.021 | bafetinib -0.649

CSAD isoform 3 (UniProt Q9Y600)
inactive: pictilisib -0.123 | crizotinib -0.123 | doramapimod 0.035 | bafetinib 0.046 | quisinostat -0.035 | [6] -0.001 | [8] -0.153

DHX32 (UniProt Q7L7V1)
inactive: crizotinib -0.03 | [1] -0.013 | gandotinib -0.01 | tozasertib 0.108 | doramapimod 0.012 | [2] -0.077 | nilotinib -0.025 | [3] -0.027 | [4] -0.044 | quisinostat -0.015 | tipifarnib -0.061 | [6] 0.142 | [8] 0.108

CYP2S1 isoform 2 (UniProt Q96SQ9)
inactive: lapatinib 0.316 | crizotinib 0.023 | duvelisib -0.075 | tozasertib -0.023 | doramapimod -0.057 | dasatinib 0.116 | [5] 0.093 | quisinostat 0.014 | [6] -0.135 | [7] 0.054 | [8] -0.056

DAZAP1 (UniProt K7EQ02)
inactive: nilotinib -0.221 | [3] 0.096 | [4] 0.119 | tipifarnib -0.039

CLIP1, A0A3B3ITA2
inactive: crizotinib -0.033 | [1] -0.222 | gandotinib 0.55 | doramapimod -0.138 | [2] 0.269 | quisinostat -0.169 | [6] 0.017

DNM2 isoform 4 (UniProt P50570)
inactive: lapatinib 0.031 | crizotinib 0.014 | [1] -0.16 | duvelisib 0.015 | gandotinib -0.134 | tozasertib -0.084 | doramapimod 0.066 | [2] 0.16 | nilotinib 0.078 | [3] -0.018 | dasatinib -0.095 | [4] -0.03 | [5] 0.162 | quisinostat 0.025 | tipifarnib -0.12 | [6] 0.088 | [7] 0.044 | [8] -0.181

CHFR (UniProt Q96EP1)
inactive: lapatinib -0.062 | crizotinib -0.051 | duvelisib 0.023 | tozasertib -0.063 | doramapimod -0.012 | nilotinib 0.035 | [3] 0.082 | dasatinib 0.017 | [4] 0.019 | [5] 0.049 | quisinostat 0.02 | tipifarnib 0.013 | [6] 0.036 | [7] 0.246 | [8] 0.005

COPS9 (UniProt Q8WXC6)
inactive: lapatinib 0.148 | [7] -0.074 | [8] 0.214

COL6A3 (UniProt P12111)
inactive: pictilisib -0.019 | crizotinib -0.023 | [1] -0.04 | duvelisib 0.013 | gandotinib -0.036 | doramapimod 0.032 | bafetinib 0.036 | [2] 0.048 | nilotinib 0.05 | [3] 0.151 | dasatinib 0.032 | [4] 0.02 | [5] -0.055 | quisinostat 0.123 | tipifarnib -0.009 | [6] 0 | [8] -0.155
